About 83,000 compounds went through this panel and 20% of them were active in at least one assay; those are over-represented in the sample as a whole.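 The endpoint reported here, percent growth, reads 100 for growth as untreated, 0 for no net growth and -100 for all cells dead.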 A number with no mark means an inactive call. The source made the active and inactive calls. Rule for the calls: active = growth percent below 10; inactive = the rest.
How the values were obtained:
Assay in all cases: NCI-60 one-dose screen, 48 h (100 = growth as untreated, 0 = no growth, -100 = all killed)
Details in all cases: 10 µM
SK-MEL-2 melanoma = tested on: SK-MEL-2 melanoma
SN12C renal = tested on: SN12C renal
UO-31 renal = tested on: UO-31 renal
TK-10 renal = tested on: TK-10 renal
ACHN renal = tested on: ACHN renal
CAKI-1 renal = tested on: CAKI-1 renal
A498 renal = tested on: A498 renal
CCRF-CEM leukemia = tested on: CCRF-CEM leukemia
MOLT-4 leukemia = tested on: MOLT-4 leukemia
SR leukemia = tested on: SR leukemia
RPMI-8226 leukemia = tested on: RPMI-8226 leukemia
OVCAR-8 ovarian = tested on: OVCAR-8 ovarian
OVCAR-5 ovarian = tested on: OVCAR-5 ovarian
OVCAR-4 ovarian = tested on: OVCAR-4 ovarian
SK-OV-3 ovarian = tested on: SK-OV-3 ovarian
IGROV1 ovarian = tested on: IGROV1 ovarian
OVCAR-3 ovarian = tested on: OVCAR-3 ovarian
HS 578T breast = tested on: HS 578T breast
NCI/ADR-RES ovarian = tested on: NCI/ADR-RES ovarian

| SMILES | growth (SK-MEL-2 melanoma) | growth (SN12C renal) [%] | growth (UO-31 renal) [%] | growth (TK-10 renal) [%] | growth (ACHN renal) [%] | growth (CAKI-1 renal) [%] | growth (A498 renal) | growth (CCRF-CEM leukemia) | growth (MOLT-4 leukemia) | growth (SR leukemia) | growth (RPMI-8226 leukemia) | growth (OVCAR-8 ovarian) | growth (OVCAR-5 ovarian) [%] | growth (OVCAR-4 ovarian) [%] | growth (SK-OV-3 ovarian) [%] | growth (IGROV1 ovarian) [%] | growth (OVCAR-3 ovarian) | growth (HS 578T breast) [%] | growth (NCI/ADR-RES ovarian) [%] |
| --- | --- | --- | --- | --- | --- | --- | --- | --- | --- | --- | --- | --- | --- | --- | --- | --- | --- | --- | --- |
| COc1cc(CSc2nc3ccc(Cl)cc3c(=O)n2-c2ccccc2)cc(OC)c1OC | 77.5% | 76 | 47.8 | 97.7 | 78.9 | 73.9 | 81.7% | 95.1% | 69.8% | 45.6% | 105% | 84.3% | 84.7 | 81.7 | 94.4 | 72.5 | 77.8% | 90.3 | 75.5 |
| O=C(Nc1ccc(Oc2ccc(Nc3nc4ccccc4s3)cc2)cc1)Nc1ccc(Cl)c(Cl)c1 | 50.7% | 24.9 | 25.8 | 54.1 | 20.3 | 37.6 | 33.4% | 24.5% | 9.65% (active) | 8.33% (active) | 22.2% | 32.6% | 70.5 | 24.9 | 69 | 39.4 | 22.8% | 61.9 | 25.3 |
| CCCc1c(CC)c(=N)c2ccccc2n1C | 37.3% | 72.5 | 38.3 | 74.4 | 65.8 | 39.8 | 42.4% | 9.26% (active) | 0.122% (active) | -27.5% (active) | -17% (active) | 76.1% | 100 | 79.7 | 91.3 | 82.8 | 85% | 76.5 | 78.6 |
| O=C(Nc1cccc(C(F)(F)F)c1)C(Cl)Cl | 97.4% | 105 | 80.6 | 108 | 103 | 105 | 101% | 98.8% | 98.4% | 94.3% | 98.5% | 98.7% | 105 | 110 | 103 | 92.5 | 107% | 107 | 104 |
| CCCCCCOc1ccc(/C=C/C(=O)c2ccc(B(O)O)cc2)cc1 | 78% | 71.4 | 51.6 | 85.2 | 89.5 | 61.5 | 70.4% | 59.1% | 58.3% | 48.4% | 46.2% | 81.2% | 77.3 | 64.6 | 87.3 | 64.7 | 97.1% | 60.3 | 77.4 |
| Nc1c(C(=O)NC2CCCCC2)sc2nc3c(cc12)C(=O)CCC3 | 97.2% | 93.3 | 94.6 | 140 | 107 | 90.3 | 88.6% | 98.8% | 90.2% | 78.7% | 100% | 101% | 114 | 105 | 120 | 116 | 112% | 102 | 102 |
| Cc1ccc(C)c2c1sc1nc3n[nH]c(N)c3c(=N)n12 | 96.1% | 104 | 85.8 | 116 | 101 | 90.5 | 103% | 97.3% | 96% | 97.6% | 93.2% | 97.9% | 106 | 101 | 127 | 127 | 114% | 107 | 110 |
| CCCCCCCC/C=C/CCCCCCCCC1=NCCN1CCO | 95.1% | 64.1 | 38.5 | 124 | 58.7 | 80.5 | 84.7% | 19.7% | 34.3% | -8.86% (active) | 52.7% | 74.9% | 95.2 | 81.7 | 97.8 | 63.8 | 83.1% | 81 | 81.1 |
| NCCNc1ccc2cc(-c3nc4ccccc4[nH]3)c(=O)oc2c1 | 106% | 92.2 | 81.7 | 128 | 95.8 | 96.3 | 94.7% | 81.9% | 88.4% | 86.2% | 95.7% | 98.2% | 101 | 86.1 | 104 | 99.8 | 98.7% | 91.6 | 95.1 |
| COc1ccc(S(=O)(=O)Nc2cc(/C=C\c3cc(OC)c(OC)c(OC)c3)ccc2OC)cc1 | 5.84% (active) | 15.6 | 24.6 | 39.6 | 18.7 | 26 | -19.2% (active) | 15.4% | 8.46% (active) | 10.2% | 7.64% (active) | 9.01% (active) | 30.7 | 34.4 | 11.8 | 13.6 | -19.8% (active) | 10.6 | 11 |
| Fc1ccc(-c2cc(C(Cl)Cl)no2)cc1 | 116% | 97.6 | 78.7 | 131 | 102 | 84.9 | 99.3% | 93.1% | 108% | 106% | 96.1% | 109% | 101 | 92.2 | 112 | 106 | 98.2% | 93 | 108 |
| COc1cccc(C(=O)NNc2nc(N3CCN(C4CCCCC4)CC3)nc(N3CCN(C(c4ccccc4)c4ccccc4)CC3)n2)c1 | 87.3% | 51.8 | 32.9 | 46.1 | 70.2 | 59.4 | 49.2% | 39.9% | 15.5% | -16.1% (active) | -11.5% (active) | 30.1% | 94.3 | 24.2 | 52.2 | 37.6 | 32.2% | – | 31.1 |
| COc1cccc(C(=O)NNc2nc(N3CCOCC3)nc(N3CCN(C(c4ccccc4)c4ccccc4)CC3)n2)c1 | 85.3% | 75.3 | 39.7 | 86.7 | 76.3 | 44.7 | 51.3% | 85.1% | 63.2% | 65.6% | 71.2% | 82.5% | 94.1 | 73.4 | 73.7 | 67.4 | 74.6% | 80.1 | 84.3 |
| COc1cc(CSc2nc3ccc(C)cc3c(=O)n2-c2ccccc2)cc(OC)c1OC | 14.7% | 37 | 24.1 | 61.7 | 44.7 | 27.6 | 16% | 15.8% | 21.8% | 20.3% | 54.9% | 52.9% | 46.4 | 57.2 | 13.6 | 33.2 | -1.43% (active) | 28.2 | 17.8 |
| COc1ccc2nc(-c3ccccc3)cc(C(C)=O)c2c1 | 96.6% | 94.9 | 73.8 | 89.7 | 97.7 | 87.9 | 74.8% | 91.2% | 73.1% | 81.6% | 94.5% | 97.3% | 92.4 | 103 | 107 | 86.2 | 115% | – | 90.1 |
| Cc1ncc([N+](=O)[O-])n1CCOc1ccc(C(=O)/C=C/c2ccc(C(F)(F)F)cc2)cc1 | 81% | 77.9 | 40.6 | 72.4 | 80.7 | 81.3 | 74.5% | 27.5% | 28.3% | -13.2% (active) | 12.9% | 51.8% | 90 | 100 | 79.4 | 80.4 | 51.3% | – | 65.9 |
| N#Cc1c(-c2ccccc2)nc(SCC(=O)N2CCOCC2)[nH]c1=O | 107% | 99.1 | 71.9 | 110 | 98.5 | 94.1 | 93.5% | 95.1% | 83.5% | 90.1% | 99% | 99.3% | 103 | 104 | 90.7 | 112 | 110% | 108 | 103 |

— PubChem BioAssay (NCI)
